Data from PubChem BioAssay AID540364 (The Scripps Research Institute Molecular Screening Center, 2011).
Screen size: about 360,000 compounds; about 2,000 (0.56%) were called active. Many of the other results were omitted from the sample, so actives are more common in it than they were. Unmarked numbers belong to inactive results.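 How the source made its calls: active means activation above the average of all compounds screened plus 3 SD, cutoff fixed separately per campaign (cut at about 7.5% in these data); inactive means the rest.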

test: GAA850 frataxin promoter reporter upregulation – cell-based, luciferase luminescence, HEK293 lucGAA850, primary screen (AID 540364); conditions: HEK293 lucGAA850 FXN promoter luciferase reporter, 24 h; at 6 µM; active compounds read high; percent of 10 µM SAHA response;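 further: 0% = DMSO wells and 100% = 10 µM SAHA wells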

Compound	activation
C=C1c2c(Cl)ccc(O)c2C(O)=C2C(=O)[C@]3(O)C(O)=C(C(N)=O)C(=O)[C@@H](N(C)C)[C@@H]3[C@@H](O)C12 (stereo partly specified)	13.5% (active)
O=C(Nc1ccc(F)cc1)c1cc2c(s1)CCCC2	2.99%
COc1ccc(C(CNC(=O)c2cc3c(s2)CCCC3)N2CCOCC2)cc1 (stereo unspecified)	1.32%
CCC1CO/C(=C(\C(=C(Cl)Cl)N2CCOCC2)[N+](=O)[O-])N1 (stereo unspecified)	1.9%
CCC1C(=O)c2ccccc2N(C)C1=O (stereo unspecified)	0.11%
CCOc1ccc(N2C(=O)/C(=C/c3ccc(C)o3)N(C)C2=S)cc1	4.15%
CCN(CC)CCNS(=O)(=O)c1ccc(/C=C/C(=O)O)cc1	3.64%
CC(=O)c1ccc(N2CCN(C(=O)C3CCN(S(=O)(=O)c4ccc5c(c4)CC(C)N5C(=O)C4CC4)CC3)CC2)cc1 (stereo unspecified)	1.92%
CN(C(=O)c1ccccc1)c1nccnc1C#N	1.95%
O=C(CNCCC1=CCCCC1)Nc1ccccc1N1CCCCCC1	-0.31%
O=c1c2c(-c3ccccc3)ccnc2[nH]n1-c1ccccc1	2.17%
O=C(CSc1cccc2cccnc12)N/N=C/c1cccnc1	15.3% (active)
CN1CCc2nc(SC(C(=O)O)c3ccccc3)c(C#N)c(-c3cccs3)c2C1 (stereo unspecified)	1.01%
COc1ccc(CN2C(=O)CN=C2Nc2ccc(C)cc2C)cc1	2.67%
O=C(Nc1nnc(S(=O)(=O)N2CCCCCC2)s1)c1cccc(Br)c1	11% (active)
CN(CCc1ccccn1)C(=O)CCC1CCCN(Cc2ccccc2OC(F)F)C1 (stereo unspecified)	0.65%
O=C1[C@H]2[C@@H](c3ccc(Cl)cc3)N3C(=O)N(c4cccc(F)c4)C(=O)[C@@]3(Cc3ccccc3)[C@H]2C(=O)N1C1CCCCC1	8.92% (active)
CC(C)(C)C(=O)c1cnc(Nc2ccccc2)s1	8.7% (active)
O=C1CC(c2c(F)cccc2Cl)C(n2cncn2)C(O)=C1C1NCCc2ccccc21 (stereo unspecified)	-1.97%
CC1(C(=O)NCc2cccc3ccccc23)CCN1Cc1ccc(-c2ccccc2)o1 (stereo unspecified)	10% (active)
Nc1ccc(C(=O)Nc2ccccc2N)cc1	13.5% (active)
O=C(NCc1ccco1)c1ccc(Cn2c(=O)c3sccc3n(Cc3ccc(F)cc3)c2=O)cc1	15.4% (active)
Fc1ccc2nc(Nc3nc4c(s3)CCCC4)sc2c1	5.51%
Cc1ccc(Sc2ccc(NC(=O)c3ccc(F)cc3)cc2C#N)cc1	-1.85%
Cc1ccc(-c2cc(C(=O)N/N=C/C=C/c3ccccc3)n[nH]2)o1	1.11%
CCc1c(-c2ccccc2)nc(N)c(C#N)c1-c1cccs1	3.81%

Compound	activation
COC(=O)CSc1snnc1-c1ccc(Cl)c(Cl)c1	2.88%
Cc1cccc(N2C(=O)N3[C@H](c4ccc(F)cc4)[C@@H]4C(=O)N(C5CCCCC5)C(=O)[C@@H]4[C@]3(Cc3ccccc3)C2=O)c1	5.49%
COc1ccc(CNC(=O)c2ccc(-c3cccnc3)c3ccoc23)cc1OC	1.42%
CSc1nc2c(c(=O)[nH]1)C(c1cccc(Cl)c1Cl)CC(=O)N2 (stereo unspecified)	-1.23%
CCCN(CCC)CCNC(=O)c1cc2c(C)nc3ccccc3c2o1	-0.61%
O=C(O)c1ccc(N/N=C/c2ccc3ncccc3c2)cc1	-3.19%
NC(c1csc(NC(=O)Nc2cccc(C(F)(F)F)c2)n1)C1CCCCC1 (stereo unspecified)	0.57%
Oc1ccccc1-c1cc(-c2ccc(Cl)cc2)n[nH]1	8.31% (active)
CC/C(=C(/c1ccccc1)c1ccc(OCC[N+](C)(C)C)cc1)c1ccccc1	-0.77%
COc1cc(NC(=S)NCCSc2ccc(C)cc2)cc(OC)c1	0.45%
Nc1cccc(-c2cc(-c3ccccc3)nc(-c3cccc(N)c3)n2)c1	1.48%
COc1cccc(N(C(=O)c2ccn[nH]2)C2(C(=O)Nc3c(C)cccc3C)CCCCC2)c1	-6.45%
CCOc1ccc(N2C(=O)CC(N(CCc3ccc(OC)c(OC)c3)C(=S)Nc3ccccc3)C2=O)cc1 (stereo unspecified)	8.9% (active)
CCOC(=O)c1cc2cc(C)ccc2[nH]1	7.85% (active)
CCN1C[C@@H]2[C@@H]3C(=O)N(Cc4ccccc4)C(=O)[C@@H]3[C@](Cc3ccccc3)(C(=O)OC)N2C1=NC1CCCCC1	0.85%
COc1ccc(N(CC(=O)N2CCCCCC2)S(=O)(=O)c2ccccc2)cc1	-0.03%
COC(=O)[C@@]1(C)[C@H]2C(=O)N(Cc3ccccc3)C(=O)[C@H]2[C@H]2CN=C(SCC3CC3)N21	15.7% (active)
COc1ccc(CN2[C@@H](CC(=O)O)c3cc(F)ccc3S2(=O)=O)cc1	1.09%
Cc1cc(-c2n[nH]c(=S)n2/N=C/C(Br)=C/c2ccccc2)n[nH]1	-0.09%
COc1ccc(NC(=O)CSCc2ccc([N+](=O)[O-])cc2)cc1OC	0.83%
O=C1COc2ccc(C(=O)COC(=O)c3cccnc3Cl)cc2N1	1.97%
COc1cccc2cc(/C(C)=N/NC(=O)c3ccco3)oc12	3.55%
COc1ccc(-c2csc(Nc3ccc(O)cc3)n2)cc1	8.06% (active)
Cc1ccc(NC(=O)C(CC(=O)O)C2CCCO2)c(C)c1 (stereo unspecified)	0.8%
COc1ccccc1CNC(=O)c1ccc(N(C)S(=O)(=O)c2ccc(C)cc2)cc1	0.45%
Cc1cccn2c(=O)c3cc(C(=O)NC4CCCCC4)sc3nc12	2%

Compound	activation
CCc1c(N=O)c(-c2ccccc2)n(O)[n+]1[O-]	3.14%
Cc1cc(=O)oc2c3c(cc(OCC(=O)NCC(O)c4ccccc4)c12)OC(C)(C)CC3 (stereo unspecified)	1.51%
Clc1ccc(-c2nnc(-c3ccccc3)nc2N2CCSCC2)cc1	-1.26%
CCc1ccc(N(C(=O)c2csnn2)C(C(=O)NC2CCCCC2)c2cccnc2)cc1 (stereo unspecified)	-1.27%
CC(=O)Oc1ccc(OC(C)=O)c2c1C1C=CC2CC1	0.61%
CCOc1cc(/C=N/Nc2cc(C)nc3ccc(C)cc23)ccc1O	-0.68%
COc1ccc(Cl)cc1NC(=O)CN(C)C(=O)CNC(=O)C12CC3CC(CC(C3)C1)C2	1.23%
Cn1c(=NC(=O)c2ccc3c(c2)OCCO3)sc2cc(S(C)(=O)=O)ccc21	-0.86%
COc1ccccc1N1CCN(C(=O)C(=O)N/N=C/c2ccccc2F)CC1	-1.01%
Cc1ccc2[nH]c(=O)c(COC(=O)c3ccccn3)cc2c1	-0.35%
CCOc1cc2[nH]c(=O)n(CCC(=O)NCc3ccc(OC)cc3)c(=O)c2cc1OCC	0.9%
Cc1ccc(NC(=O)c2sc3nc(N)c(C#N)cc3c2N)cc1	9.04% (active)
COc1cc(/C=C2\Oc3ccc(C#Cc4ccc(O)cc4)cc3C2=O)cc(OC)c1	-0.08%
COc1ccc(NC(=S)SC)cc1OC	0.31%
COc1cc(S(=O)(=O)N2CCN=C2c2ccccc2)ccc1Cl	2.5%
CN(C)CCNC(=O)c1cccc(-c2cnc3c(NC=O)cc(-c4cccc(C(F)(F)F)c4)cn23)c1	-0.71%
CCOC(=O)C1=C(O)/C(=C/c2ccc(OCC(=O)Nc3ccc(C)cc3)cc2)N=C1C	-1.6%
CN(C)c1ccc(NC(=S)N(CCc2ccccc2)C2CC(=O)N(c3c(Cl)cccc3Cl)C2=O)cc1 (stereo unspecified)	0.24%
COc1ccc(OCc2cc(C(=O)NCC3(C)COC3)no2)c(Cl)c1	4.24%
COc1ccc(-c2cc(NC(C)=O)c3ncc(-c4cc(OC)c(OC)c(OC)c4)n3c2)cn1	-2.13%
COc1ccc2[nH]c3nc(SCC(=O)NC4CC4)nnc3c2c1	0.57%
Cn1c(=O)n(C)c2cc(S(=O)(=O)N3CCCc4ccccc43)ccc21	7.64% (active)
CCOc1cccc2cc(C(=O)OCC(=O)Nc3c(C)cccc3CC)c(=O)oc12	1.17%
O=C1CS(=O)CN1c1ccc(Oc2ccccc2)cc1 (stereo unspecified)	0.15%
